# According to PubChem BioAssay (NCATS):
# Inconclusive results are not listed. Activity calls are given as the source filed them. The call rests on the fitted dose curve; in most records, active means well fitted inhibition curve with a large enough effect; inconclusive means small, poorly fitted or top-dose-only effect; inactive means flat fitted curve, though single readings scatter.
# Target: Calcium and integrin-binding protein 1 (Homo sapiens) (UniProt Q99828)
# Assay: Primary qHTS for Identification of Calcium Integrin Binding Protein 1 (CIB1) Competitor (AID 1508620);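 further: GST tagged CIB1 binding a fluorescein labelled alphaIIb integrin peptide tracer; top concentration of the series differs between compounds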
# Conditions: CIB1-GST / FITC-alphaIIb peptide fluorescence polarization; series mostly up to 114 µM; activity change, negative = inhibition: at the top concentration
# Procedure, shortened: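 CIB1-GST (1 uM final) and compound incubated 15 min at room temperature before adding FITC-alphaIIb peptide tracer (100 nM final). Competition for binding read by fluorescence polarization (ex 480, em 540) after another 15 min at room temperature.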
# On the % scale 0 is the no-effect control and ±100 the full control effect.
# Sequence of Calcium and integrin-binding protein 1 (Homo sapiens) (Q99828 whole entry, looked up): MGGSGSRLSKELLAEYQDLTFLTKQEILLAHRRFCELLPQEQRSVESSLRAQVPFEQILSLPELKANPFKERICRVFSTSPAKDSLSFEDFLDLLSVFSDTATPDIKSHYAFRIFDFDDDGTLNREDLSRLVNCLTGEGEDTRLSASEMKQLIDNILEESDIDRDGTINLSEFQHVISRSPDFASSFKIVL
SMILES,"activity change, negative = inhibition",Potency
NC(=O)C1CCN(c2nc(-c3ccc4ccccc4c3)cs2)CC1,-3.42% (inactive),–
Cc1cc(C)nc(NC(=S)N2CCN(c3ccc4occc4c3)CC2)c1,-10.3% (inactive),–
CC(=O)Nc1ccc(OCc2cccc(-c3nc4ccccc4c(=O)n3Cc3ccco3)c2)cc1,-19.1% (inactive),–
Cc1ccc2nc3sc(C(=O)NCCc4cccnc4)cc3cc2c1,2.34% (inactive),–
CC(=O)c1cccc(-c2csc(N3CCC(C(N)=O)CC3)n2)c1,-2.67% (inactive),–
O=C1NS(=O)(=O)c2cc(Cl)ccc21,-0.262% (inactive),–
CC(=O)c1ccc(-c2csc(N3CCC(C(N)=O)CC3)n2)cc1,4.43% (inactive),–
COc1cc(O)c(C(CC(=O)N2CCC[C@H](C)C2)c2ccc3c(c2)OCO3)c(OC)c1 (some centres undefined),-5.13% [at 228 µM] (inactive),–
O=S(=O)(c1cccc(O)c1)N1CCN(S(=O)(=O)c2c(F)cccc2F)CC1,4.37% (inactive),–
O=C(O)CN1C(=O)/C(=C/c2ccc(-c3cccc(Cl)c3)o2)SC1=S,58.9% (inactive),–
CC(C)(C)OC(=O)N1CCC(c2ccc(NCc3ccc(-c4ccc(C#N)cc4)o3)cc2)CC1,-0.84% (inactive),–
COc1cc(OC)cc(-c2nnc3n2N=C(c2ccc(OC)cc2OC)CS3)c1,11.3% (inactive),–
O=S(=O)(NCc1ccccc1)c1ccc(O)c2ncccc12,-12.7% (inactive),–
COc1ccccc1C1=Nn2c(nnc2-c2ccccc2C)SC1,–,inactive
FC(F)(F)c1ccccc1-c1nc(NCc2ccc(Br)cc2)c2ccccc2n1,0.0558% (inactive),–
N#Cc1c(-c2ccc(F)c(Br)c2)no[n+]1[O-],-14.7% (inactive),–
Cc1ccc(NS(=O)(=O)c2cc3c(cc2Cl)NC(=O)CO3)cc1Cl,2.62% (inactive),–
O=C(CSc1nnc(-c2cccc(S(=O)(=O)N3CCCC3)c2)n1-c1ccccc1)Nc1ccc(F)cc1,-0.658% (inactive),–
O=C1CCCC2=C1C(c1[nH]ncc1Cl)N=C(Nc1nc3c(Br)cccc3o1)N2 (centres undefined),-8.14% (inactive),–
N#Cc1ccccc1CCc1nc2ncc(Br)cc2[nH]1,7.28% (inactive),–

SMILES,"activity change, negative = inhibition",Potency
COc1ccc(C2N=C(Nc3nc4ccccc4o3)NC3=C2C(=O)CCC3)cc1 (centres undefined),-10.4% (inactive),–
Oc1c(CNc2ccccc2)cc(COCc2ccccc2)c2cccnc12,-1.21% (inactive),–
COCc1nn2c(=O)cc(N3CCNCC3)nc2s1,-0.148% (inactive),–
CC(=O)Nc1ccc(S(=O)(=O)Nc2cccc3cccnc23)cc1,4.04% (inactive),–
O=C1CCCC2=C1C(c1[nH]ncc1Cl)N=C(Nc1nc3cc([S+](=O)([O-])N4CCCC4)ccc3o1)N2 (centres undefined),4.75% (inactive),–
Fc1cccc(CNc2ncnc3ccc(-c4ccc5c(c4)OCO5)cc23)c1,4.84% (inactive),–
COc1ccc(-c2cncc(NC(=O)c3cccs3)c2)cc1OC,2.31% (inactive),–
O=c1c2[nH]c3ccsc3c2cnn1Cc1ccccc1F,1.08% (inactive),–
O=C(Nc1ccc(O)c2ncccc12)c1ccccc1F,-19.4% (inactive),–
O=C1c2ccccc2C(=O)N1c1cccc2ccncc12,-3.22% (inactive),–
Cc1cc(C)nc(NC(=S)N2CCN(c3ccc(Cl)cc3F)CC2)c1,-4.34% (inactive),–
O=S(=O)(c1ccc2c(c1)OCCO2)N1CCN(S(=O)(=O)c2ccc3c(c2)OCCO3)CC1,–,inactive
Cc1ccc(-c2cnn(CC(=O)NCCc3ccccc3)c(=O)c2)cc1,2.92% (inactive),–
O=C(OCC#CCSc1nnc(-c2cccc3ccccc23)o1)c1ccc(Br)cc1,-1.14% (inactive),–
N#Cc1ncc(C(=O)OCC(=O)NC2C3CC4CC(C3)CC2C4)cn1 (centres undefined),-3% (inactive),–
O=C1Nc2c(Cl)cccc2/C1=C\c1cc(Cl)c(O)c(Cl)c1,14% (inactive),–
FC(F)(F)c1cc(-c2ccc(CNc3nc(-c4ccccc4C(F)(F)F)nc4ccccc34)cc2)ccc1Cl,5.16% (inactive),–
N#CC1=C(NC=NCc2ccccc2)Oc2ccc3ccccc3c2C1c1ccccc1 (centres undefined),13.6% (inactive),–
O=C(Nc1ccc(Cl)c(Cl)c1)Nc1ncc(-c2ccncc2)s1,-2.01% (inactive),–
